RECQ1 inh-1 = qHTS Assay for Inhibitors of RecQ-Like Dna Helicase 1 (RECQ1). actives 0.54% (n = 240,000). RECQ1 DNA unwinding, red fluorescence kinetic read. Potency, µM (series often up to 57.3 µM), actives largely listed as inhibitors; note: nearly all actives have a fitted effect of over 30% in size
Target sequence (P46063 whole entry, looked up): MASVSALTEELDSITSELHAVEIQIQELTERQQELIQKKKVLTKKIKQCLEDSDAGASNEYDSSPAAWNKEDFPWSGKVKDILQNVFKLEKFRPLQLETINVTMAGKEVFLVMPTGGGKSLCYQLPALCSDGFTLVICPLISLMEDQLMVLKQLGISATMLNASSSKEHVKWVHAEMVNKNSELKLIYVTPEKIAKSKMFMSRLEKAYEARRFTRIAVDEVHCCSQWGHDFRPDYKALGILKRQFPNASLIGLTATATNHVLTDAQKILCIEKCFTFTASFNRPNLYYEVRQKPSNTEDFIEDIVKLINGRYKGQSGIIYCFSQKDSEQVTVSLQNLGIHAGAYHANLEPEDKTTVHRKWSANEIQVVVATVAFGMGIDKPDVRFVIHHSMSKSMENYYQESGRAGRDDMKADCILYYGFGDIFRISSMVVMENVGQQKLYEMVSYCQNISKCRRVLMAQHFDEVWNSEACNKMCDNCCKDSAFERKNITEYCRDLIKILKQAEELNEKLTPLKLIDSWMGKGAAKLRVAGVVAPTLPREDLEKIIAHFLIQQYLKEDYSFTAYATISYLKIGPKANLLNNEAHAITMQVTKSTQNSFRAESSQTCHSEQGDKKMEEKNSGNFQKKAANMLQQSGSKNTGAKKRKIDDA
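RECQ1T1 50 nM; forked duplex (20 bp + 30-nt ss tails) 200 nM, ATP 2 mM final; pH 8.0, 2 mM MgCl2, 2.5 ug/ml poly(dI-dC); 15 min compound preincubation; discontinuous kinetic read over 2 h at RT.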
BLM inh-1 = qHTS Assay for Inhibitors of Bloom's syndrome helicase (BLM); recombinant BLM DNA unwinding, fluorescence dequenching; actives 0.2% (n = 350,000); AID 2528, 2010; Potency, µM (top dose mostly 56.1 µM), most hits filed as inhibitors; note: nearly all actives have a fitted effect of over 35% in size
L3MBTL1 block = qHTS Assay for the Inhibitors of L3MBTL1 | Lethal(3)malignant brain tumor-like protein 1 (Homo sapiens), Q9Y468 | AlphaScreen L3MBTL1–H3K9me1 peptide binding | Potency, µM (doses to about 57.1 µM), most hits filed as inhibitors | actives 0.66% (n = 230,000); note: nearly all actives have a fitted effect of over 60% in size
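Read-out is AlphaScreen signal from streptavidin donor and nickel chelate acceptor beads (10 ug/mL final each) bridging L3MBTL1 (50 nM) and biotinylated K9-monomethylated H3(1-15) peptide (75 nM), after 30 min compound exposure at room temperature.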
APEX1 inh = qHTS Assay for Inhibitors of the Human Apurinic/apyrimidinic Endonuclease 1 (APE1) | DNA repair nuclease/redox regulator APEX1 (Homo sapiens), P27695 | recombinant APE1, TAMRA/BHQ-2 abasic DNA cleavage fluorescence | Potency, µM (doses to about 65.8 µM), actives largely listed as inhibitors | actives 0.35% (n = 350,000) | AID 2517, 2012; note: nearly all actives have a fitted effect of over 55% in size
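Endonuclease cleavage of a quenched abasic-site DNA duplex (50 nM) by APE1 (0.75 nM) was tracked by TAMRA dequenching. Compounds were preincubated with enzyme 15 min at room temperature; data normalized to buffer-only and DMSO wells plus NSC13755 control.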
JMJD2E inh = qHTS Assay for Inhibitors of Human Jumonji Domain Containing 2E (JMJD2E). Lysine-specific demethylase 4E (Homo sapiens), B2RXH2. JMJD2E catalytic domain, FDH-coupled NADH fluorescence (FDH is formaldehyde dehydrogenase). Potency, µM (doses to about 57.1 µM), actives largely listed as inhibitors. actives 1.6% (n = 230,000); active = well fitted inhibition curve with a large enough effect, not every such curve was filed as active; inconclusive = small, poorly fitted or top-dose-only effect, or another doubt; inactive = no such curve, though single readings can be large or run the other way; note: nearly all actives have a fitted effect of over 50% in size
BLM inh-2 = qHTS Confirmation Assay for Inhibitors of Bloom's syndrome helicase (BLM); BLM DNA unwinding, fluorescence quenching, biochemical; AID 2585, 2010; Potency, µM, most hits filed as inhibitors; actives 40% (n = 220); shares compounds with BLM inh-1;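 note: strand separation dequenches TAMRA so unwinding raises red fluorescence; series mostly up to about 69 µM; nearly all actives have a fitted effect of over 45% in size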
RECQ1 inh conf = Confirmation qHTS Assay for Inhibitors of RecQ-Like Dna Helicase 1 (RECQ1). shares compounds with RECQ1 inh-1. RECQ1 helicase DNA unwinding, fluorescence. Potency, µM (titrated, usually from 229 µM), most hits filed as inhibitors. actives 28% (n = 610). AID 2708, 2010; note: nearly all actives have a fitted effect of over 45% in size
RECQ1 ADP FP = Counterscreen for RECQ1 Inhibitors: ADP Fluorescence Polarization Displacement Assay. shares compounds with RECQ1 inh-1. ADP fluorescence polarization displacement counterscreen. Potency, µM (series often up to 228 µM), hits mostly inhibitors. actives 27% (n = 530). AID 2711, 2010; note: nearly all actives have a fitted effect of over 45% in size
RECQ1 inh-2 = Confirmation qHTS Assay for Inhibitors of RecQ-Like Dna Helicase 1 (RECQ1) - Round 2 Cherry Picks; shares compounds with RECQ1 inh-1; recombinant RECQ1 DNA unwinding, red fluorescence; AID 504841, 2011; actives 15% (n = 1,100); Potency, µM (doses to about 119 µM), usual class: inhibitors; note: nearly all actives have a fitted effect of over 50% in size
Of the large screens only hits and unclear results are named; the others gave an inactive call (follow-up assays come after a bar, where shown); ! = not active in a repeat. Shown is part of a subset that was picked to be rich in hits. Unless noted, calls come from the whole dose curve; as a rule, active = well fitted curve in the direction sought with a large enough effect; inconclusive = small, poorly fitted or top-dose-only effect, or another doubt; inactive = no such curve, though single readings can be large; an effect the other way counts as inactive or inconclusive.

CCn1nc(-c2cccs2)nc2c(=O)n(C)c(=O)nc1-2	RECQ1 inh-1 3.5µM, BLM inh-1 1.1µM, L3MBTL1 block inconclusive, JMJD2E inh inconclusive | RECQ1 inh conf inconclusive | RECQ1 ADP FP inactive
CC(C)CCn1c(N)c(C(=O)OCC2CCCO2)c2nc3ccccc3nc21 (stereo not drawn)	JMJD2E inh inconclusive
CN1C(=O)C(=Cc2ccc(OCC(=O)Nc3ccccc3)cc2)C(=O)N(C)C1=O	none (no result: RECQ1 inh-1, L3MBTL1 block, JMJD2E inh)
CC1=NCCc2c1[nH]c1cc(O)ccc21	RECQ1 inh-1 inconclusive, BLM inh-1 40µM!, APEX1 inh inconclusive, JMJD2E inh inconclusive | BLM inh-2 inactive
CN(C)C1C(=O)C(C(N)=O)C(=O)C2(O)C(=O)C3C(=O)c4c(O)cccc4C(C)(O)C3C(O)C12 (stereo not drawn)	none (no result: L3MBTL1 block, APEX1 inh, JMJD2E inh)
CCSc1cc(C2C(C#N)=C(N)Oc3n[nH]c(C)c32)c(C)o1 (stereo not drawn)	none
Cc1ccc(C2N3CCCN23)cc1 (stereo not drawn)	none (no result: L3MBTL1 block)
CC(C)OCCCNC(=O)c1c(N)n(CC2CCCO2)c2nc3ccccc3nc12 (stereo not drawn)	BLM inh-1 5µM, JMJD2E inh inconclusive | BLM inh-2 inactive
c1cc2c(cc1[C@H]1OC[C@H]3[C@@H]1CO[C@H]3c1ccc3c(c1)OCO3)OCO2	none (no result: RECQ1 inh-1, BLM inh-1, JMJD2E inh)
Nc1c(C(=O)Nc2cccc(Br)c2)sc2nc3c(cc12)N1CCC3CC1	none (no result: RECQ1 inh-1, L3MBTL1 block, APEX1 inh, JMJD2E inh)
CC[C@@]1(O)C(=O)OCc2c1cc1n(c2=O)Cc2cc3c(NC(=O)CN)cccc3nc2-1	JMJD2E inh inconclusive
CC(Cc1ccc(C(C)(C)C)cc1)CN1CC(C)OC(C)C1 (stereo not drawn)	none (no result: L3MBTL1 block, JMJD2E inh)
O=C(NCCCN1CCOCC1)C(Cl)(Cl)Cl	none
CC[C@@]1(O)C(=O)OCc2c1cc1n(c2=O)Cc2cc3c(O)cccc3nc2-1	RECQ1 inh-1 inconclusive, APEX1 inh inconclusive (no result: L3MBTL1 block, JMJD2E inh) | RECQ1 inh-2 inconclusive
CC[C@H](C)/C=C(C)/C=C/C1=CC2=C(Cl)C(=O)[C@](C)(OC(C)=O)C(=O)C2=CO1	none (no result: RECQ1 inh-1, BLM inh-1, JMJD2E inh)
Cc1cc(/C=C2\C(=O)NC(=O)N(c3ccc(Br)cc3)C2=O)c(C)n1-c1cc(C(=O)O)cc(C(=O)O)c1	none (no result: RECQ1 inh-1, L3MBTL1 block, JMJD2E inh)
O=C(Nc1ccccc1)Oc1ccccc1	none (no result: L3MBTL1 block)
CN1C[C@@H](C(=O)N[C@@]2(C)O[C@]3(O)C4CCCN4C(=O)[C@@H](Cc4ccccc4)N3C2=O)C=C2c3cccc4[nH]cc(c34)C[C@@H]21 (stereo partly drawn)	RECQ1 inh-1 inconclusive, APEX1 inh inconclusive, JMJD2E inh inconclusive (no result: L3MBTL1 block) | RECQ1 inh conf inconclusive | RECQ1 ADP FP 7.9µM
O=C(O)c1ccccc1-c1c2cc(Br)c(=O)cc-2oc2[c]([Hg])c(O)c(Br)cc12	RECQ1 inh-1 25µM, BLM inh-1 16µM, APEX1 inh 25µM, JMJD2E inh 5µM (no result: L3MBTL1 block) | RECQ1 inh conf 11µM | RECQ1 ADP FP 0.2µM
COc1ccc2c3c([nH]c2c1)C(C)=NCC3	RECQ1 inh-1 14µM!, BLM inh-1 inconclusive, APEX1 inh inconclusive, JMJD2E inh inconclusive | RECQ1 inh conf inactive | RECQ1 ADP FP 18µM | RECQ1 inh-2 50µM
CN(C)C1C(=O)C(C(N)=O)=C(O)[C@@]2(O)C(=O)C3=C(O)c4c(O)cccc4[C@](C)(O)C3C(O)C12 (stereo partly drawn)	RECQ1 inh-1 10µM, APEX1 inh inconclusive, JMJD2E inh 8.9µM (no result: L3MBTL1 block) | RECQ1 inh conf inactive | RECQ1 ADP FP 7.1µM
CCCCn1c(N)c(C(=O)OCC2CCCO2)c2nc3ccccc3nc21 (stereo not drawn)	RECQ1 inh-1 inconclusive, JMJD2E inh inconclusive (no result: L3MBTL1 block) | RECQ1 inh-2 inactive
Cc1cccn2c(=O)cc(COc3cccc(NC(=O)COc4ccc(F)cc4)c3)nc12	BLM inh-1 14µM (no result: RECQ1 inh-1, L3MBTL1 block, APEX1 inh, JMJD2E inh) | BLM inh-2 inconclusive
CCN(CC)c1ccc(CC2C(=O)N(C)C(=O)N(C)C2=O)cc1	RECQ1 inh-1 32µM, L3MBTL1 block inconclusive | RECQ1 inh-2 45µM
CCCCC(CC)COCCCN=Cc1c(O)[nH]c(=S)[nH]c1=O (stereo not drawn)	none (no result: L3MBTL1 block)
O=C(c1ccc(CS(=O)(=O)c2ccccc2)o1)N1CCC2(CC1)OCCO2	RECQ1 inh-1 inconclusive, L3MBTL1 block inconclusive, APEX1 inh inconclusive | RECQ1 inh-2 inconclusive
c1ccc(C2N3CCCN23)cc1 (stereo not drawn)	RECQ1 inh-1 7.9µM | RECQ1 inh conf inactive | RECQ1 ADP FP inactive
Oc1cccc(Cl)c1Cl	none (no result: BLM inh-1, L3MBTL1 block, JMJD2E inh)
COc1ccc(CCN)cc1O	none (no result: BLM inh-1, L3MBTL1 block)
CCOC(=O)C1CCCN(c2ccc([N+](=O)[O-])c3nonc23)C1 (stereo not drawn)	RECQ1 inh-1 28µM, APEX1 inh inconclusive | RECQ1 inh-2 56µM
C/C=C1/C[C@@H](C)[C@@](C)(O)C(=O)OCC2=CCN3CC[C@@H](OC1=O)[C@@H]23	RECQ1 inh-1 inconclusive, APEX1 inh inconclusive (no result: L3MBTL1 block, JMJD2E inh) | RECQ1 inh-2 inactive
CC(C(=O)c1c[nH]c2ccccc12)N1CCc2ccccc2C1 (stereo not drawn)	JMJD2E inh inconclusive

Screens as filed in PubChem BioAssay.
